# The list is not random: actives were taken first. Their share in the collection is about 3.9%.
# Platelet DG rel: platelet dense granule release activity | human platelet-rich plasma, SFLLRN dense granule ATP release, luminescence | inhibition, %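 (compounds screened at 7.5 µM in platelet-rich plasma)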 | 0.22% of 300,000 active;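 active means mean replicate score, as percent of positive control, at or above 50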
# PHOSPHO1 inh: blocks human PHOSPHO1 phosphatase activity | inhibition, % at 13.3 µM | recombinant PHOSPHO1, absorbance phosphatase assay | Q8TCT1 | 1.1% of 290,000 active; in the data active means inhibition above about 60%
# SKKanGAS inh: SKKanGAS growth inhibition. S. pyogenes SKKanGAS, kanamycin growth, BacTiter-Glo, 6 h. inhibition, % at 7.5 µM. 1.3% of 300,000 active. AID 1662;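 active means mean replicate score, as percent of positive control median, at least 50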;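 further: strain carries kanamycin resistance gene driven by streptokinase promoter and grows in 40 µg/ml kanamycin; loss of luminescence reflects streptokinase promoter inhibition or plain growth inhibition; 0% = median of DMSO wells and 100% = positive control at its reference dose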
# TPT1 inh: blocks Candida albicans tRNA 2'-phosphotransferase | recombinant caTPT1, FP RNA substrate dephosphorylation | inhibition, % at 5 µM | 0.81% of 300,000 active | AID 1962;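 active means inhibition above the mean of all tested compounds plus 3 SD, set per screening campaign, cut at about 24% in these data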;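 further: plate controls were DMSO alone for no effect and ferristatin control at 100 nM for full effect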
# WT yeast gro inh: growth inhibition of WT yeast, mitochondrial fusion screen. mitochondrial fusion phenotypic screen, WT strain. AID 1362. inhibition, % at 10 µM. 2.1% of 190,000 active; in the data active means inhibition above about 58%; tested in S. cerevisiae
# Rtt109 Vps75: inhibitors of Candida albicans Rtt109/Vps75 histone acetyltransferase | Q5AAJ8 | inhibition, % at 34.9 µM | purified Rtt109/Vps75, ThioGlo CoA-SH fluorescence, 4 h | 0.16% of 330,000 active;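 active means inhibition of at least 50% in every replicate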
# Target sequence (Q5AAJ8 whole entry, looked up): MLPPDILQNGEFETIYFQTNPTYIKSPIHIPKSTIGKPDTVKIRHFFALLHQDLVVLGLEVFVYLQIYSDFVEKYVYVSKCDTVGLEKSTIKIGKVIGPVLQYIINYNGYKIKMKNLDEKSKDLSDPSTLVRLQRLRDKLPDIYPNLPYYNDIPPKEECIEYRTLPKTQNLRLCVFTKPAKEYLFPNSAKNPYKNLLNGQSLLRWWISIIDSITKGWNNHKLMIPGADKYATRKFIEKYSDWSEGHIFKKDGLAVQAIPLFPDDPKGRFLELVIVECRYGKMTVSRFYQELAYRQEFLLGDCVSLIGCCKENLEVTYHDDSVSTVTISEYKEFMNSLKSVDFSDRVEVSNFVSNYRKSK
# The depositor's hits bear a star; ? = inconclusive; . = no result shown.
SMILES,Platelet DG rel,PHOSPHO1 inh,SKKanGAS inh,TPT1 inh,WT yeast gro inh,Rtt109 Vps75
CC1=CC(C)(C)N(S(=O)(=O)c2ccc(C)cc2)c2cc(C)ccc21,9,28,2,-1,76*,-6
CC1(C)C(=O)Nc2ccccc2N1C(=O)COC(=O)/C=C/c1ccc(OC(F)F)cc1,7,.,5,0,.,7
COc1ccccc1C(=O)Nc1nnc(-c2ccc(Cl)cc2)o1,-11,13,4,-2,29,0
CC(C)Oc1ccc(CNC(=O)c2ccc3c(c2)N(C)CCS3)cc1,57*,7,5,0,.,-33
COc1ccc(CNC(=O)/C=C/c2cc([N+](=O)[O-])ccc2OC(F)F)cc1,8,17,-3,-2,-7,-7
O=C(Nc1nc2ccccc2n1Cc1ccccc1)c1ccco1,0,24,55*,-7,14,-15
Cc1ccc(C(=O)c2nccn2C)cc1C,-10,35,0,4,.,3
CCN(C(=O)COC(=O)CN(C)S(=O)(=O)c1ccc(NC(C)=O)cc1)C1CCS(=O)(=O)C1 (centres undefined),-24,34,-6,-2,.,3
CCOC(=O)c1c(-c2ccco2)csc1N,-4,80*,-1,1,14,4
CCSC1=N/C(=C\c2ccc3c(c2)OCO3)C(=O)S1,-2,-19,0,-9,-9,3
CCn1c(SCc2cccc(F)c2)nnc1-c1ccncc1,-2,52,-1,.,.,2
COc1ccc(NC(=O)c2oc3ccccc3c2C)cn1,2,20,-5,-3,.,0
Cc1cc(NC(c2ccc(Cl)cc2)c2ccc3cccnc3c2O)no1 (centres undefined),-8,18,101*,-1,-3,7
Cc1ccccc1OCC(O)Cn1c(SC(C)C)nc2c1c(=O)[nH]c(=O)n2C (centres undefined),-1,91*,-12,2,7,6
CC[C@]12c3[nH]c4ccc(Cl)cc4c3CCN1C(=O)[C@@H](CC(=O)NC/C=C(\C)CCC=C(C)C)C[C@@H]2C(=O)N1CCN(C(=O)c2ccco2)CC1,.,.,.,.,.,5
Cc1ccc(C)c(C(=O)N(Cc2nc(-c3ccc(Cl)cc3)no2)C(C)C)c1,7,-4,13,2,70*,8
c1ccc(N/N=C(\Cc2ncc[nH]2)c2ccccc2)cc1,15,-31,0,0,9,2
NS(=O)(=O)c1ccc(CNC(=O)c2ccc(NS(=O)(=O)c3cccs3)cc2)cc1,.,.,.,.,.,0
NC(=S)N/N=C\c1ccc(-c2cccc(Cl)c2Cl)o1,5,95*,25,3,31,-3
C/C(=N\NC(=O)c1ccccn1)c1ccc(Cl)cc1,0,-14,6,1,.,.
CCOc1ccc(/C(O)=C2/C(=O)C(=O)N(c3ccccn3)C2c2ccc(Cl)cc2)c(C)c1 (centres undefined),-1,11,64*,.,.,2
COCCn1c(C)cc(C(=O)CSc2nnc(-c3cccnc3)n2-c2ccccc2F)c1C,9,90*,6,9,14,0
Cc1cc(C(F)F)nn1CC(=O)NC1C(=O)N2C(C(=O)O)=C(CSc3nnnn3C)CSC12 (centres undefined),-5,11,119*,2,-4,9
CCOc1ccc(NC(=S)N2CCCC2)cc1,.,18,.,.,.,-3
CN(C)NC(=S)Nc1ccc2nc(-c3ccccn3)c(-c3ccccn3)nc2c1,4,-15,-7,-3,-5,11
SMILES,Platelet DG rel,PHOSPHO1 inh,SKKanGAS inh,TPT1 inh,WT yeast gro inh,Rtt109 Vps75
NC(=O)C1CCN(CC(=O)Nc2ccc(S(=O)(=O)N3CCOCC3)cc2)CC1,4,32,-2,0,.,14
CCOC(=O)NC(c1ccc(C(C)C)cc1)C(Cl)(Cl)Cl (centres undefined),10,-9,8,1,69*,2
C=CCn1c(SCC(=O)N(CC)CC)nc(O)cc1=O,0,14,14,-3,9,-7
O=P1(NC2CCCCC2)OCC2(CO1)COP(=O)(NC1CCCCC1)OC2 (centres undefined),.,.,.,.,.,1
COc1ccc(Cl)cc1NC(=O)CN(C)C(=O)CCSc1ccc(C)cc1,.,.,.,.,.,1
COc1ccc(NC(=O)c2ccc(-c3ccccc3C(F)(F)F)o2)cc1,1,-6,0,0,67*,-28
COc1ccccc1Nc1ccc2nonc2c1[N+](=O)[O-],-5,.,-1,-2,.,-2
CC(C)N(Cc1nc(-c2ccccc2)no1)C(=O)C(Cl)(Cl)Cl,1,51,14,-1,72*,-1
Cc1ccc(NC(=O)CSc2nccn2Cc2ccccc2)cc1C,4,86*,7,-4,2,5
Cc1ccccc1Oc1nc(-c2ccccn2)nc2ccccc12,16,-10,104*,-2,.,7
CCCCn1cnc2c(SCc3ccc(Br)cc3)nc(N)nc21,.,.,.,.,.,-1
COc1ccc(OCCCC(=O)OC(C)C(=O)Nc2ccc(NC(C)=O)cc2)cc1 (centres undefined),57*,35,0,-2,.,6
Cc1ccc(-c2noc(CSc3nnc(Cc4ccccc4)n3-c3ccc(Cl)cc3)n2)cc1,-3,15,?,3,53,5
O=C(NCC1CCCCC1)c1cccc(-c2ccc(O)cc2)c1,2,-10,20,-1,.,3
CC1CCCN(C(=O)COC(=O)Cc2c(F)cccc2Cl)C1 (centres undefined),-4,31,-2,-6,.,0
CCOC(=O)Oc1ccc2oc(C)c(C(=O)OCCOC)c2c1,7,25,4,0,9,-4
C=CCNc1nnc(SC2CC(=O)N(c3ccc(OC)cc3)C2=O)s1 (centres undefined),17,93*,0,1,2,126*
CCN(CC(=O)Nc1c(F)cccc1F)C(=O)C1COc2ccccc2O1 (centres undefined),.,.,.,.,.,9
CC(OC(=O)CNC(=O)c1ccc(F)cc1)C(=O)Nc1ccc(S(=O)(=O)N2CCOCC2)cc1 (centres undefined),.,.,.,.,.,5
O=C(Nc1ccc(O)c(-c2nc3ccccc3s2)c1)c1cccs1,13,13,-3,-1,-3,1
COc1ccc(/C=C2\SC(=N)N(c3nccs3)C2=O)cc1OC,-3,-17,89*,7,33,3
CC(C)N(C(=S)Nc1cccc(S(=O)(=O)N(C)C)c1)c1ccccc1,9,8,-2,-4,.,7
O=C(CSc1nnc(CNc2ccc(F)cc2)n1Cc1ccco1)N1CCOCC1,1,88*,1,1,-11,0
O=c1c2ccccc2nnn1CSc1nnc(-c2cccs2)n1Cc1ccccc1,3,-36,-1,-4,-4,0
